A word on the inhibition: it is the change of the read-out against control, counted positive when it falls.

The values below come from PubChem BioAssay.

Assay [1] can be described thus: inhibitors of TNFa-induced NFkB p65 translocation, primary screen, imaging, HUVEC, MLSMR starter and 10KST1 sets (AID 438).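 For inhibition: signal is the nuclear over cytoplasmic p65 intensity ratio per well.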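 Note: compound added about 3h40 before a 20 min TNFalpha stimulation.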 To be noted: HUVEC TNFa-induced p65 nuclear translocation; cell count: measured here: nuclei count (cytotoxicity indicator), at 2.08 µM; inhibition: at 2 µM, stronger effect = higher value, 0% TNFa-plus-vehicle, 100% no-TNFa wells.
Assay [2] is described as follows: inhibitors of mutant huntingtin aggregation, primary screen, imaging, exon1htt(103Q)mCFP cells, high-content imaging (AID 483;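 active = visual image review flags a hit and inhibition of aggregation exceeds 20%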;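 note: compound exposure lasted 3 days before fixation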;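 for nuclei count: percent of the per-plate median nuclei count of sample wells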). The following applies: exon1htt(103Q)mCFP cell line, aggregate imaging, at 2 µM; inhibition of aggregation: stronger effect = higher value; nuclei count: measured here: cell count, toxicity.
The nature of assay [3]: inhibitors of E-selectin induction by TNFa, primary screen, imaging, HUVEC, immunofluorescence, MLSMR starter and 10KST1 sets (AID 487;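 active = visually confirmed hit in the image check and inhibition above 20%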;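 for inhibition: signal is fraction of cell area covered by stained E-selectin grains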;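 for nuclei count: 100% = median nuclei count of all wells on the same plate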). To be noted: HUVEC TNFalpha-induced E-selectin immunofluorescence imaging, at 2 µM; inhibition: stronger effect = higher value; nuclei count: measured here: cell number, toxicity.
Assay [4] addresses Voltage-gated potassium channel subunit beta-2 (Rattus norvegicus) (UniProt P62483). Kind of assay: KvBeta enzyme negative modulators, primary screen, biochemical, NADPH fluorescence (AID 622;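 active = fluorescence slope higher than the sample average by over 3 SD, cut at about -0.22 in these data, passing the limit was not always enough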;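 note: slope of raw intensity against log time taken from 70 to 1610 s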). To be noted: recombinant KvBeta, 4-cyanobenzaldehyde reduction, at 10 µM, stronger effect = higher value.
For assay [5] the target is unchanged. Kind of assay: KvBeta positive modulators, primary screen, biochemical, NADPH fluorescence (AID 623;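 active = NADPH fluorescence slope more negative than the mean of all samples by about 3 SD, 99.7% confidence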;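 note: fluorescence intensity change per second fitted from 20 to 320 s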). The following applies: Recombinant KvBeta, NADPH fluorescence decrease slope, 10 min; at 10 µM; stronger effect = lower value.
Assay [6] deals with Alpha-2C adrenergic receptor (Homo sapiens) (UniProt P18825). Kind of assay: modulators of alpha2C/GIRK thallium flux, primary screen, cell-based, HEK293 alpha2C/GIRK1/2 (AID 624;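 active = fluorescence slope after compound addition differing from the mean of all screened samples at 99.7% confidence, in either direction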;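 note: slope of fluorescence ratio to pre-addition baseline per second over 15 to 24 s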). The following applies: thallium flux BTC fluorescence, at 10 µM, actives lie on both sides.
Assay [7] can be described thus: inhibitors of Sendai virus-induced IRF3 signaling, primary screen, TLR/RLR signaling modifier project, cell-based, Sendai virus stimulus, luciferase, 10K MLSCN set (AID 602276;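 active = inhibition at or above 50% at 10 µM; inactive = inhibition below 50%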;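 note: firefly luciferase from ISG56 promoter only with Renilla not read in this screen; 0% = Sendai virus plus DMSO and 100% = medium plus DMSO without virus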). The following applies: HEK293 RL24 IRF3 luciferase reporter, at 10 µM, stronger effect = higher value. For orientation: In a reporter assay the amount or activity of a reporter protein is the signal.
Assay [8] in a line: inhibitors of poly I:C-induced TLR3 signaling, primary screen, cell-based, poly I:C stimulus, luciferase, 10K MLSCN set (AID 602277;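 active = inhibition of the reporter signal at or above 50%; inactive = inhibition below 50%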). To be noted: HEK293-TLR3 RL24 IRF3 luciferase reporter, at 10 µM, stronger effect = higher value.

Molecules are shown by their SMILES. The source made the active and inactive calls.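 Rule for the calls, unless noted: active = inhibition above 20% together with a positive visual image hit; inconclusive = visual image hit but inhibition not above 20%; inactive = no visual image hit.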

Sequence of Alpha-2C adrenergic receptor (Homo sapiens) (P18825 whole entry, looked up): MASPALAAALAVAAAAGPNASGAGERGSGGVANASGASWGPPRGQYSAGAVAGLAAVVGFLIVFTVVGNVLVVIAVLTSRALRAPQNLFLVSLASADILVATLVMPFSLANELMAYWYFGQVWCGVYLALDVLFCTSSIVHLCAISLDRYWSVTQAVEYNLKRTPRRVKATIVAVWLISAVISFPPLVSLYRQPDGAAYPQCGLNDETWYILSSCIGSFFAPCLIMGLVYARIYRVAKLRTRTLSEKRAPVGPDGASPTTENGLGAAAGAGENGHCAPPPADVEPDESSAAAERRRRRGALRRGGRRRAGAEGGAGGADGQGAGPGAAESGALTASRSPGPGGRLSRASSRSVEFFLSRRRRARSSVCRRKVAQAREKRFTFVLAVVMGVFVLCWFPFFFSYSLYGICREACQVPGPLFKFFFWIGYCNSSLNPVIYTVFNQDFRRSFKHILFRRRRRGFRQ
Sequence of Voltage-gated potassium channel subunit beta-2 (Rattus norvegicus) (P62483 whole entry, looked up): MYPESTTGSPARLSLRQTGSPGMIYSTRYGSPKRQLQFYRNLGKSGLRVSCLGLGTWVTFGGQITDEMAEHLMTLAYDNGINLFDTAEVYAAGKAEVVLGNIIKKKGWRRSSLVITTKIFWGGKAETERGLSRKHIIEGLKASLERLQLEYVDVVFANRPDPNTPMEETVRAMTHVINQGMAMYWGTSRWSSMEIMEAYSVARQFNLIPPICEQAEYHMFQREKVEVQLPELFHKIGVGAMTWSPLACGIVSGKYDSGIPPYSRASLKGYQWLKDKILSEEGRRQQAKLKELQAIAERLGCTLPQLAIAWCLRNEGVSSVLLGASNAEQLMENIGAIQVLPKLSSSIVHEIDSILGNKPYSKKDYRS

As to `Cc1cccc(NC(=O)c2cc(NC(=O)c3ccco3)ccc2N2CCCCC2)c1`, the cell count in assay [1] came out at 635. For the same molecule, the inhibition was -3.9% (inactive) in assay [1], -48.5% (inactive) in assay [3], 8.72% (inactive) in assay [7] and 8.79% (inactive) in assay [8]. Besides, in assay [2], the inhibition of aggregation was -3.7% (inactive). For the same molecule, the nuclei count in assay [2] is 113%; in assay [3], 107%. For the same molecule, in assay [4], the fluorescence slope was -0.52 (inactive). In addition, in assay [5], the NADPH fluorescence slope is -1.8e-05 (inactive). The slope in assay [6] was 0.0032 (inactive).

As to `Cc1nc(CCNS(=O)(=O)c2cccs2)cs1`, in assay [1], the cell count was 371. The inhibition is -4.4% (inactive) in assay [1], -20.4% (inactive) in assay [3], -9.77% (inactive) in assay [7] and -22.4% (inactive) in assay [8]. Besides, in assay [2], the inhibition of aggregation was 6.9% (inactive). Further, the nuclei count turned out to be 108% in assay [2] and 102% in assay [3]. Also, the fluorescence slope in assay [4] is -0.566 (inactive). Also, the NADPH fluorescence slope in assay [5] is 2.6e-05 (inactive). Moreover, the slope in assay [6] is 0.00608 (inactive).

For `CCn1c(Cc2ccccc2)nnc1SCC(=O)Nc1ccc(N2CCOCC2)c(Cl)c1`, the cell count in assay [1] was found to be 427. Further, the inhibition is 0.3% (inactive) in assay [1], -56.2% (inactive) in assay [3], 14% (inactive) in assay [7] and 5.26% (inactive) in assay [8]. Besides, the inhibition of aggregation in assay [2] was -13.2% (inactive). Besides, the nuclei count was determined as 108% in assay [2] and 168% in assay [3]. In assay [4], the fluorescence slope was -0.441 (inactive). In addition, in assay [5], the NADPH fluorescence slope is -6.7e-06 (inactive). Moreover, in assay [6], the slope is 0.00559 (inactive).

On to `O=C(Cn1ncc2c1-c1ccccc1OC2)N1CCN(c2ccccn2)CC1`, for which, in assay [1], the cell count amounted to 631. Also, the inhibition was -1.1% (inactive) in assay [1], -55.8% (inactive) in assay [3], 3.72% (inactive) in assay [7] and 26.9% (inactive) in assay [8]. In addition, the inhibition of aggregation in assay [2] is -24.9% (inactive). The nuclei count in assay [2] is 131%; in assay [3], 111%. For the same molecule, in assay [4], the fluorescence slope was -0.587 (inactive). In assay [5], the NADPH fluorescence slope is -5.3e-05 (inactive). For the same molecule, the slope in assay [6] is 0.00617 (inactive).

As to `COC(=O)c1[nH]c2ccc(F)cc2c1NS(=O)(=O)c1ccc(OC)cc1OC`, the cell count in assay [1] came to 682. Further, the inhibition in assay [1] is -11% (inactive); in assay [3], -80.2% (inactive); in assay [7] it was 16.7% (inactive); in assay [8], 45.4% (inactive). Moreover, the inhibition of aggregation in assay [2] was -3.2% (inactive). For the same molecule, the nuclei count in assay [2] worked out at 106%; in assay [3] it was 152%. Besides, the fluorescence slope in assay [4] is -0.598 (inactive). In addition, the NADPH fluorescence slope in assay [5] is -5.6e-05 (inactive). Moreover, the slope in assay [6] is 0.00552 (inactive).

In the case of `O=C(c1cc(C2CC2)on1)N1CCN(C(c2ccccc2)c2ccccc2)CC1`, the cell count in assay [1] is 731. Moreover, the inhibition is -3.5% (inactive) in assay [1], -61% (inactive) in assay [3], 7.04% (inactive) in assay [7] and 35.9% (inactive) in assay [8]. For the same molecule, in assay [2], the inhibition of aggregation was 25% (inactive). The figures for the nuclei count in assay [2] and in assay [3] were 82% and 89.3%, respectively. The fluorescence slope in assay [4] was -0.573 (inactive). The NADPH fluorescence slope in assay [5] was -7.4e-06 (inactive). Also, the slope in assay [6] was 0.00569 (inactive).

For `CCN(CCNC(=O)CS(=O)(=O)Cc1nc(-c2cccc(OC)c2)oc1C)c1ccccc1`, in assay [1], the cell count was found to be 644. In addition, the inhibition in assay [1] is -27.6% (inactive); in assay [3] it was -37.8% (inactive); in assay [7] it was 13.7% (inactive); in assay [8], 20.1% (inactive). In addition, the inhibition of aggregation in assay [2] was -16.4% (inactive). Besides, the values for the nuclei count in assay [2] and in assay [3] were 121% and 107%, respectively. Besides, in assay [4], the fluorescence slope was -0.53 (inactive). For the same molecule, the NADPH fluorescence slope in assay [5] is -4e-05 (inactive). Moreover, in assay [6], the slope was 0.00529 (inactive).

As for `CCOc1cc(C(=O)N(C)c2ccccc2)cc(OCC)c1OCC`, the cell count in assay [1] came to 314. Moreover, the inhibition in assay [1] is 5.5% (inactive); in assay [3], 5.8% (inactive); in assay [7] it was 18.6% (inactive); in assay [8], 32.8% (inactive). For the same molecule, in assay [2], the inhibition of aggregation was 17.8% (inactive). The figures for the nuclei count in assay [2] and in assay [3] were 97.5% and 86.2%, respectively. Further, the fluorescence slope in assay [4] is -0.368 (inactive). For the same molecule, in assay [5], the NADPH fluorescence slope is -3.2e-05 (inactive). The slope in assay [6] is 0.00526 (inactive).

For `Cn1c(=O)c2c(-c3ccccc3)n(CCCN3CCOCC3)cc2n(C)c1=O`, in assay [1], the cell count amounted to 953. Also, the inhibition in assay [1] is 7.9% (inactive); in assay [3], -6.9% (inactive); in assay [7], -9.43% (inactive); in assay [8], -18.1% (inactive). Besides, in assay [2], the inhibition of aggregation was -17.3% (inactive). The nuclei count was determined as 108% in assay [2] and 102% in assay [3]. In addition, in assay [4], the fluorescence slope was -0.574 (inactive). Moreover, the NADPH fluorescence slope in assay [5] is -2.7e-08 (inactive). In addition, the slope in assay [6] is 0.00936 (inactive).

`Cc1cc(NC(=O)CSc2nc3c(c(=O)n2Cc2ccccc2)SC(C)C3)no1` (stereo not given): the cell count in assay [1] amounted to 554. The inhibition is 8% (inactive) in assay [1], 15.8% (inactive) in assay [3], -14.3% (inactive) in assay [7] and -5.37% (inactive) in assay [8]. For the same molecule, the inhibition of aggregation in assay [2] was -16.2% (inactive). The nuclei count was determined as 77.3% in assay [2] and 86.8% in assay [3]. In addition, the fluorescence slope in assay [4] is -0.417 (inactive). The NADPH fluorescence slope in assay [5] is -6.8e-05 (inactive). For the same molecule, in assay [6], the slope was 0.00456 (inactive).
